Experimental findings from PubChem BioAssay are described below.

The source made the active and inactive calls.

A short description of assay [1]: small molecules captured by biotinylated probe aFSTL3 – biochemical, small-molecule microarray, fluorescence 635/667, stem cell growth factor project, primary screen (AID 1064).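 Also: measures binding of the biotinylated anti-FSTL3 antibody to printed compounds.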 The settings on record: higher = more signal.
Assay [2] in a line: binders from COS7 lysate, DM2A8 probe, primary screen, torsin A project, cell lysate, small-molecule microarray, fluorescence 635/667 (AID 1065). The note with it: higher = more signal, COS7 lysate expressing mutant human TOR1A.
Assay [3] can be described thus: small molecules captured by biotinylated probe aFGF2 – biochemical, small-molecule microarray, fluorescence 635/667, stem cell growth factor project, primary screen (AID 1067).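 Also: measures binding of biotinylated aFGF2 protein to printed compounds on slides; z-score merges feature fluorescence and signal-to-noise across triplicate slides.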 The settings on record: higher = more signal.
A short description of assay [4]: small molecules captured by biotinylated probe aFGF10 – biochemical, small-molecule microarray, fluorescence 635/667, stem cell growth factor project, primary screen (AID 1071).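 Also: score merges 667 nm spot intensity and signal to noise from triplicate slides.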 The settings on record: higher = more signal.
The target of assay [5] is Neurogenic locus notch homolog protein 2 (Homo sapiens) (UniProt Q04721). Nature of the assay: small molecules binding Notch2 protein – biochemical, small-molecule microarray, 635 nm fluorescence, stem cell growth factors, primary screen (AID 1073). The note with it: higher = more signal.
Assay [6] concerns the target Pro-neuregulin-1, membrane-bound isoform (Homo sapiens) (UniProt Q02297). Nature of the assay: small molecules binding neuregulin-1 protein – biochemical, small-molecule microarray, fluorescence 635/667, psychiatric disease protein project, primary screen (AID 1075).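 Also: score combines 667 nm spot fluorescence with signal to noise.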 The note with it: NRG1 binding, 635 nm fluorescence, higher = more signal.
Assay [7] concerns Neuregulin-1 EGF-like domain. Nature of the assay: small molecules binding NRG1 EGF domain – biochemical, small-molecule microarray, 635 nm fluorescence, primary screen (AID 1081).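 Also: binding of the protein to compounds printed on small-molecule microarray slides.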 The settings on record: higher = more signal.
Assay [8] in a line: FRG1 expression reporter modulators in myotubes – cell-based, C2C12 myotubes, firefly/Renilla luciferase, luminescence, FRG1 inhibition for FSHD, primary screen (AID 1084). The settings on record: FRG1 promoter luciferase, higher = more signal, called active from +8 up or from −8 down.
Assay [9] is described as follows: small molecules captured by biotinylated probe aFST – biochemical, small-molecule microarray, fluorescence 635/667, stem cell growth factor project, primary screen (AID 1086).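 Also: score merges 667 nm fluorescence with signal-to-noise of each printed compound spot.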 The note with it: higher = more signal.
A short description of assay [10]: binders of probe aHhip on microarray, primary screen, stem cell growth factor project, biochemical, small-molecule microarray, fluorescence 635/667 (AID 1087).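 Also: score merges spot fluorescence at 667nm with spot signal to noise ratio.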 The settings on record: higher = more signal.
Assay [11] concerns PRMT1 (protein arginine N-methyltransferase 1). Nature of the assay: small molecules binding arginine methyltransferase PRMT1 – biochemical, small-molecule microarray, 635 nm fluorescence, primary screen (AID 1088).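 Also: binding of Prmt1 protein to compounds spotted on small-molecule microarray slides.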 The note with it: higher = more signal.
Assay [12] is described as follows: growth effects on S. cerevisiae YJM789 – YJM789 clinical isolate, OD600, 24 h, basal, primary screen (AID 1089).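 Also: growth of clinical yeast isolate S. cerevisiae YJM 789 seeded 1000 cells per well; test concentration not given here.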 The settings on record: higher = more signal, called active from +8 up or from −8 down.
Assay [13] in a line: S. pombe growth modifiers, basal conditions – strain 972, OD600, 24 h, no modulator, primary screen (AID 1090).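 Also: basal condition with compound alone and no growth modifier present; test concentration not given here.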 The settings on record: S. pombe 972 growth, higher = more signal, called active from +8 up or from −8 down.
Assay [14] can be described thus: budding yeast growth modifiers under rapamycin – strain BY4716, OD600, 96 h, primary screen (AID 1091). Also: test concentration not given here. The note with it: S. cerevisiae BY4716 + rapamycin, higher = more signal, called active from +8 up or from −8 down.
The target of assay [15] is Torsin-1A-interacting protein 2 (Homo sapiens) (UniProt Q8NFQ8). As to the kind of experiment: small molecules binding lysate-expressed LULL1 – cell lysate, human LULL1 lysate, 635/667 nm fluorescence, primary screen (AID 1092).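 Also: probe is lysate of COS7 cells overexpressing human LULL1; score merges per-feature 667 nm fluorescence with signal-to-noise.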 The note with it: small-molecule microarray, hLULL1 lysate binding, 635 nm fluorescence; higher = more signal.
Sequence of Torsin-1A-interacting protein 2 (Homo sapiens) (Q8NFQ8 whole entry, looked up): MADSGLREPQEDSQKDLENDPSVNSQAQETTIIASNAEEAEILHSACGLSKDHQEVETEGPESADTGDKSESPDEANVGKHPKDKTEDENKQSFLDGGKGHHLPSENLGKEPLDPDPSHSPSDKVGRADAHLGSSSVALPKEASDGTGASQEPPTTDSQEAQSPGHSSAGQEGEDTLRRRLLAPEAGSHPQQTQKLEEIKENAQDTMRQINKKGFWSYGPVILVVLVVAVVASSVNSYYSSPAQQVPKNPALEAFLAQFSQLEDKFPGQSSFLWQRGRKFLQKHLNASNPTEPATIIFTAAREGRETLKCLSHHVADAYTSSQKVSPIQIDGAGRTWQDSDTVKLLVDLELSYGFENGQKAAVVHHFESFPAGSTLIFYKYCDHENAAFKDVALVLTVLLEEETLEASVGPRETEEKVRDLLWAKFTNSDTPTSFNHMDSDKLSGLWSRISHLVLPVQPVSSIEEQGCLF
Assay [16] can be described thus: optical density change of DRC41 E. coli – strain DRC41, OD650, 24 h, E. coli filamentation project, primary screen (AID 1093).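 Also: MC1000 strain lacking acrAB efflux and sulA so SOS filamentation is blocked; test concentration not given here.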 The note with it: E. coli DRC41 growth, higher = more signal, called active from +8 up or from −8 down.
The nature of assay [17]: probe aLefty2 binding to arrayed compounds – biochemical, biotinylated probe, 635/667 nm fluorescence, primary screen (AID 1094).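 Also: score merges spot fluorescence near 667 nm with spot signal-to-noise ratio.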 The settings on record: small-molecule microarray, higher = more signal.
The subject of assay [18] is Noggin (protein binding on small-molecule microarray). Nature of the assay: small molecules binding Noggin protein – biochemical, 635/667 nm fluorescence, primary screen (AID 1095).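 Also: score merges 667 nm feature fluorescence with signal to noise over triplicate slides.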 The note with it: 635 nm fluorescence, higher = more signal.
The target of assay [19] is Neurogenic locus notch homolog protein 3 (Homo sapiens) (UniProt Q9UM47). Nature of the assay: small molecules binding NOTCH3 protein – biochemical, 635/667 nm fluorescence, primary screen (AID 1096). The settings on record: small-molecule microarray, 635 nm fluorescence, higher = more signal.
Sequence of Neurogenic locus notch homolog protein 3 (Homo sapiens) (Q9UM47 whole entry, looked up): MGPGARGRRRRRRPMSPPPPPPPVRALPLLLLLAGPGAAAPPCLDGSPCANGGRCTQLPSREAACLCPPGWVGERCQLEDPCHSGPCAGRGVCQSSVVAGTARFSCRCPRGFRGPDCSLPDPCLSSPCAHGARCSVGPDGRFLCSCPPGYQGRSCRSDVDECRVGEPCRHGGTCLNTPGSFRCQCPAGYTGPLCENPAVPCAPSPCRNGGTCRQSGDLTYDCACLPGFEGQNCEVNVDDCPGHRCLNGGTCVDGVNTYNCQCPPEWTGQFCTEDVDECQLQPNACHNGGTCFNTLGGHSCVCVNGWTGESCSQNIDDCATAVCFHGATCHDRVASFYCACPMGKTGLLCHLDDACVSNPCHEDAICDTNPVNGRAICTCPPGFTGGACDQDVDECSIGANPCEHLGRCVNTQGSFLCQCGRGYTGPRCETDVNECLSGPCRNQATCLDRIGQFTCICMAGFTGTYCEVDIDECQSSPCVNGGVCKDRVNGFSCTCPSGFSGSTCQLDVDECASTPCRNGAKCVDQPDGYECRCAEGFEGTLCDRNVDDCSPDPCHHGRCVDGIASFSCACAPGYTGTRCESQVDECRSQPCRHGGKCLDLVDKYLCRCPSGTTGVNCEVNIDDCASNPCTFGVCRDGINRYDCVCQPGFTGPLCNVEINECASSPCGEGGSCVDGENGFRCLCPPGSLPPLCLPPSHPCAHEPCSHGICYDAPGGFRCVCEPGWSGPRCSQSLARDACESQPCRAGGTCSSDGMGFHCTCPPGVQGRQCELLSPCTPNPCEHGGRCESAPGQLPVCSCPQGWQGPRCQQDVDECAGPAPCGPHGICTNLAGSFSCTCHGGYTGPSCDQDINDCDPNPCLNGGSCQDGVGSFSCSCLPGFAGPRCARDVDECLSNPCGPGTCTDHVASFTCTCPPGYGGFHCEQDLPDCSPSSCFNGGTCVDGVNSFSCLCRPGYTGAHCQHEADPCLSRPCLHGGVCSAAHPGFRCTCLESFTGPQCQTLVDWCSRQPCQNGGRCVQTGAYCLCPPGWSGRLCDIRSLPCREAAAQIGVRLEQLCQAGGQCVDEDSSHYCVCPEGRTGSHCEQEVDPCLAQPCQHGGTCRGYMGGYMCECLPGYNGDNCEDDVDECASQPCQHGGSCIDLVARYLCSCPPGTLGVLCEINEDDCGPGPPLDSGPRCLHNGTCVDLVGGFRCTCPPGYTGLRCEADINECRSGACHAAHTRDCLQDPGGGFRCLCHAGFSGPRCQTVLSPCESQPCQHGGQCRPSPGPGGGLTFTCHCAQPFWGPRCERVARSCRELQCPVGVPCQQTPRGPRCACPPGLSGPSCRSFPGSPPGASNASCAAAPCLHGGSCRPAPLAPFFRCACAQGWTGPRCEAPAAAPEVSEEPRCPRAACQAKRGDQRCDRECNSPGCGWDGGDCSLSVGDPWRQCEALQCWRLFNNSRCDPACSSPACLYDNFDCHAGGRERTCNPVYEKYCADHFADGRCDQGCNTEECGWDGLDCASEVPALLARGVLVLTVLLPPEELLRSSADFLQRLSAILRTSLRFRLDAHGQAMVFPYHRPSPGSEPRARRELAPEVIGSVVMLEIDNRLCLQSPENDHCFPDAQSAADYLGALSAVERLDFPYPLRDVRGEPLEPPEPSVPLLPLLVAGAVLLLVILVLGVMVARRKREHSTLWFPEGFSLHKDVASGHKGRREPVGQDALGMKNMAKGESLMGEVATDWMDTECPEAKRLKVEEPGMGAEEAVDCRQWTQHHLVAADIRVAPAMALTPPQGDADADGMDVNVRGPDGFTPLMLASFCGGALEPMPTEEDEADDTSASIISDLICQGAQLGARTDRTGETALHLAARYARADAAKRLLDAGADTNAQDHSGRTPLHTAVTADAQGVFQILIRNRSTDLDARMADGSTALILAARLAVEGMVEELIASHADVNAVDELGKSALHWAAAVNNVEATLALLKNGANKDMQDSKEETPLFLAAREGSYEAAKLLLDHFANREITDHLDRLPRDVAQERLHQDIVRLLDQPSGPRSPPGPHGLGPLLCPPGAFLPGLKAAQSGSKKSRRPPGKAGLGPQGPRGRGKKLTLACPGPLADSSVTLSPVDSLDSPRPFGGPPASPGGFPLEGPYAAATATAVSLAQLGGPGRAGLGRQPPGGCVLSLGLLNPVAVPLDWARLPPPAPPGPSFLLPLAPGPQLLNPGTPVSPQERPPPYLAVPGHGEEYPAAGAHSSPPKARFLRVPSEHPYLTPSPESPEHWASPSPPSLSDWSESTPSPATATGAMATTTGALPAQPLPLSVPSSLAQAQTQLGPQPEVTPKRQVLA
The nature of assay [20]: probe aEGFR binding to arrayed compounds – biochemical, biotinylated probe, 635/667 nm fluorescence, primary screen (AID 1097).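 Also: probe is a biotinylated anti-EGFR antibody binding compounds printed on slides; score combines fluorescence near 667 nm and signal to noise of each spot.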 The settings on record: small-molecule microarray, higher = more signal.

Sequence of Pro-neuregulin-1, membrane-bound isoform (Homo sapiens) (Q02297 whole entry, looked up, the tested form may be a part, canonical isoform): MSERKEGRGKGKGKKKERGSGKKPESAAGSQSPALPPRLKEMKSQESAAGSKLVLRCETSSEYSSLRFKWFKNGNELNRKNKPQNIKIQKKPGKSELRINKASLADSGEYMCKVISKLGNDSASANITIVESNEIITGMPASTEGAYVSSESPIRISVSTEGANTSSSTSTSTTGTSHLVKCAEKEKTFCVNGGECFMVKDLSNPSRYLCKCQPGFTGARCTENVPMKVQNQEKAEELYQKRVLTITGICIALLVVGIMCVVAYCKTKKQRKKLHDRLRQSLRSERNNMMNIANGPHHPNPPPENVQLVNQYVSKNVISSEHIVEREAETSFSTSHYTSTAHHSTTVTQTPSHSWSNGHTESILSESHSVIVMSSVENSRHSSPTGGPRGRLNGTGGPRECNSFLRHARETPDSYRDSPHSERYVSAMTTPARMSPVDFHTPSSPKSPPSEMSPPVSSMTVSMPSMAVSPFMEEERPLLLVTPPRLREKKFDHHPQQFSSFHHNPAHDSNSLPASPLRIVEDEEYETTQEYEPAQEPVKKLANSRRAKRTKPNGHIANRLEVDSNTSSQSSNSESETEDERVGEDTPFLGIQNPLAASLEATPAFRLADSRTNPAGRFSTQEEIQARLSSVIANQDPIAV

Consider `C=C(/C(=C/C[C@@H](OC(=O)c1ccncc1)c1cccc(OCCO)c1)c1cnc2ccccc2c1)C(C)C`, for which the composite z-score was 0.21 in assay [1]; 0.375 in assay [2]; -0.123 in [3]; 1.15 in [4]; 1.22 in assay [5]; 0.788 in [6]. Moreover, the composite z-score in [7] is 1.17; in [9] it was 0.573; in assay [10], -0.116; in assay [11], 1.55; in assay [15], 2.03; in assay [17] it was -0.0042. The figures for the composite z-score in [18], in assay [19] and in assay [20] were 1.27, 1.02 and 0.074, respectively. The z-score is 2.61 (inactive) in [8]; -2.06 (inactive) in assay [12]; -1.77 (inactive) in assay [13]; 1.29 (inactive) in [14]; 0.915 (inactive) in assay [16].
Regarding `CC1CC/C=C\[C@H]2OC34C=CCN(C(C)(C)C)C(=O)[C@H]3N(C(CO)C(C)C)C(=O)[C@@H]4C2C(=O)O1` (stereo not given in full), the composite z-score in assay [1] is -0.259; in assay [2], 2.01; in assay [3] it was -0.141; in assay [4], 0.323; in assay [5], -0.147; in assay [6] it was 0.867. Besides, the composite z-score in assay [7] was 1.5; in [9] it was -0.0219; in assay [10], -0.318; in assay [11], -0.447; in [15], 2.5; in assay [17] it was -0.147. The composite z-score in [18] is 0.476; in assay [19], 0.551; in assay [20], -0.0968. The z-score in [8] was 1.44 (inactive); in assay [12], -1.38 (inactive); in assay [13] it was -0.429 (inactive); in assay [14], -0.851 (inactive); in assay [16], -0.515 (inactive).
In the case of `C=CC[C@H](OC(=O)Nc1ccc(SC)cc1)c1ccc(OCCO)cc1`, the composite z-score in assay [1] was 0.339; in [2], 0.0366; in [3] it was -0.107; in [4], -0.85; in assay [5] it was -1.2; in [6], 0.958. Besides, the composite z-score was 1.07 in assay [7]; -0.413 in assay [9]; -0.0994 in [10]; -0.693 in assay [11]; 0.639 in assay [15]; -0.15 in [17]. Further, the composite z-score is 0.732 in assay [18], 0.201 in [19] and -0.19 in assay [20]. The z-score in assay [8] was 8.37 (active); in [12] it was -0.739 (inactive); in assay [13], -2.94 (inactive); in assay [14] it was -0.598 (inactive); in assay [16] it was 0.951 (inactive).
As to `COc1cc(CO)cc(I)c1O[C@H]1C=C(C(=O)NCCO)C[C@@H](NCC2CCCCC2)[C@@H]1O`, the composite z-score in assay [1] was -0.149; in [2], -0.422; in assay [3] it was -0.0506; in [4], 0.542; in assay [5] it was 0.481; in [6], 0.579. The composite z-score in [7] was 0.652; in assay [9], 0.638; in assay [10], 0.0505; in [11] it was 0.332; in [15], 2.65; in [17], -0.0719. Moreover, the composite z-score in assay [18] was 0.323; in assay [19], 0.793; in [20], -0.067. The z-score in [8] is -1.14 (inactive); in assay [12] it was -1.94 (inactive); in [13] it was -0.883 (inactive); in assay [14], -0.999 (inactive); in [16], 1.69 (inactive).
Regarding `COC(=O)[C@@]1(Cc2ccc(F)cc2)[C@H]2c3cc(C(=O)N(C)C)n(Cc4c(CO)[nH]cc(C)c4=O)c3C[C@H]2CN1C(=O)c1ccccc1`, the composite z-score is 0.535 in assay [1]; -0.199 in assay [2]; 0.142 in assay [3]; 1.16 in assay [4]; 1.42 in assay [5]; 2.1 in assay [6]. Besides, the composite z-score in [7] is 1.15; in assay [9], 0.255; in [10], -0.0237; in assay [11] it was -0.51; in assay [15] it was 1.63; in assay [17], 0.378. For the same molecule, the figures for the composite z-score in assay [18], in assay [19] and in [20] were -0.115, -0.032 and 0.297, respectively. For the same molecule, the z-score is 1.09 (inactive) in assay [8]; 0.342 (inactive) in [12]; -0.392 (inactive) in assay [13]; 0.796 (inactive) in assay [14]; -0.893 (inactive) in assay [16].
